A selection: hits, their analogues and other compounds. The true share with any hit is near 0.29%.
Casp7 inh: qHTS Assay for Allosteric/Competitive Inhibitors of Caspase-7 | P55210 | recombinant caspase-7, Ac-DEVD-AFC fluorescence rate | Potency, µM (highest dose often 57.5 µM), hits mostly inhibitors | hit rate 0.02% among 75,000; active = well fitted inhibition curve with a large enough effect in the main read-out, with a control signal flat, not every such curve was filed as active; inconclusive = small, poorly fitted or top-dose-only effect, or a change in a side signal
Caspase-1 inhib: qHTS Assay for Allosteric/Competitive Inhibitors of Caspase-1. P29466. Caspase-1 enzyme, Ac-WEHD-AFC fluorogenic rate. Potency, µM (titrated, usually from 57.5 µM), usual class: inhibitors. hit rate 0.03% among 75,000. AID 900, 2007
Target sequence (P29466 120-297 limits assumed): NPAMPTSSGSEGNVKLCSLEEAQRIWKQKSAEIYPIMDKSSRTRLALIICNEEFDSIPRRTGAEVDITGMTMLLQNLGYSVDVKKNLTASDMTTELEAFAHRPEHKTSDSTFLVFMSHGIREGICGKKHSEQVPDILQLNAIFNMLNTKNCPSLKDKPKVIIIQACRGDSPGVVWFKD
Target sequence (P29466 317-404 limits assumed): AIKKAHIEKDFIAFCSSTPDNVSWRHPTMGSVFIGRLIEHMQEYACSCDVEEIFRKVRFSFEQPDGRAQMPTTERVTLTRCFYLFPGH
TsaE inh: qHTS Assay for Inhibitors of YjeE. tRNA threonylcarbamoyladenosine biosynthesis protein TsaE (Escherichia coli (strain …. purified YjeE enzyme, qHTS inhibition assay. Potency, µM. hit rate 0.05% among 71,000. AID 605, 2007
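Purified YjeE (10 uM) with BODIPY Texas Red-labeled ADP probe (2 uM); compounds pin-transferred, 15 min at room temperature. Binding inhibition read as decreased fluorescence polarization; ADP titration as control.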
BRCT PPI red: qHTS Assay for Inhibitors of BRCT-Phosphoprotein Interaction (Red Fluorophore). Breast cancer type 1 susceptibility protein (Homo sapiens), P38398. BRCT-phosphopeptide binding, red fluorescence polarization. Potency, µM (titrated, usually from 76.9 µM), actives largely listed as inhibitors. hit rate 0.03% among 75,000. AID 892, 2007
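Fluorescence polarization: 100 nM His-tagged BRCA1 BRCT with 100 nM TAMRA-labelled phospho-BACH1 decapeptide, phosphate buffer pH 7.3 with 150 mM NaCl, DTT, 0.01% Tween 20; 12 min RT. Binding inhibition seen as FP decrease.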
BRCT inh green: qHTS Assay for Inhibitors of BRCT-Phosphoprotein Interaction (Green Fluorophore). BRCA1 BRCT-phosphopeptide binding, green fluorescence polarization. Potency, µM (highest dose often 76.9 µM), usual class: inhibitors. AID 875, 2007. hit rate 0.05% among 75,000
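Fluorescence polarization: His-tagged BRCT (~35 kDa BRCA1 C-terminus, 250 nM) bound to 100 nM fluorescein-labeled phosphorylated 10-aa BACH1 peptide, pH 7.3 phosphate buffer with DTT and Tween 20. Compounds incubated 12 min at room temperature; inhibition read as lowered polarization.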
Pol III holo inh: qHTS Assay for Inhibitors of DNA Polymerase III Holoenzyme System. reconstituted DNA polymerase III holoenzyme replication, biochemical. hit rate 0.25% among 71,000. Potency, µM (doses to about 57.1 µM)
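Reconstituted *E. coli* holoenzyme (0.35 nM Pol III, 1 nM beta, 154 nM SSB, 2 nM primase) was preincubated with compound for 15 min at RT. Synthesis on 1.4 nM ssM13Gori ran 35 min, then was stopped with PicoGreen/EDTA and read as dsDNA fluorescence.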
Numbers stand for hits; 0 = inactive; ? = inconclusive; - = not tested or not shown; [ ] = another dose, or the depositor's remark. Unless noted, calls come from the whole dose curve; as a rule, active = well fitted curve in the direction sought with a large enough effect; inconclusive = small, poorly fitted or top-dose-only effect, or another doubt; inactive = no such curve, though single readings can be large; an effect the other way counts as inactive or inconclusive.

SMILES	Casp7 inh	Caspase-1 inhib	TsaE inh	BRCT PPI red	BRCT inh green	Pol III holo inh
CSc1nc(N)c2ncn([C@H]3O[C@H](COP(=O)(O)OP(=O)(O)O)[C@@H](O)[C@@H]3O)c2n1	0	0	50µM	0	0	0
CC(=O)Oc1ccc(/C=C\C(=O)C[C@@H]2O[C@@H](Oc3cc(OC(C)=O)c4c(c3)O[C@@H](c3ccc(OC(C)=O)cc3)CC4=O)[C@H](OC(C)=O)[C@H](OC(C)=O)[C@@H]2OC(C)=O)cc1	-	-	0	-	-	0
O=C(Nc1cccc(C(=O)Nc2ccc(S(=O)(=O)O)c3cc(S(=O)(=O)O)cc(S(=O)(=O)O)c23)c1)Nc1cccc(C(=O)Nc2ccc(S(=O)(=O)O)c3cc(S(=O)(=O)O)cc(S(=O)(=O)O)c23)c1	0	0	0	0	0	13µM
C=C[C@@]1(C)CC(=O)[C@@]2(O)[C@@]3(C)[C@H](O)CCC(C)(C)[C@@H]3[C@H](O)[C@H](OC(C)=O)[C@]2(C)O1	0	0	0	0	0	0
C[C@@]12CCC(=O)C=C1CC[C@@H]1[C@@H]2[C@H](O)C[C@]2(C)[C@@H]1CC[C@]2(O)C(=O)COC(=O)CCC(=O)O	0	0	0	0	0	0

High-throughput results from PubChem BioAssay.
